Here are results for 70 compounds from ChEMBL document CHEMBL3988442, “University of Dundee, Small-Polar-MMV Screening Library” (2021).

SMILES strings stand for the structures. Hit rate of the full screen: of about 69,000 compounds, about 420 (0.61%) showed an effect of 50% or more. The sample holds strong results, similar compounds and a random draw of the others, so the mix is not that of the screen.

The target in this experiment is T1, Histidine--tRNA ligase (Leishmania infantum) (UniProt A4I591).
T1 sequence (whole entry): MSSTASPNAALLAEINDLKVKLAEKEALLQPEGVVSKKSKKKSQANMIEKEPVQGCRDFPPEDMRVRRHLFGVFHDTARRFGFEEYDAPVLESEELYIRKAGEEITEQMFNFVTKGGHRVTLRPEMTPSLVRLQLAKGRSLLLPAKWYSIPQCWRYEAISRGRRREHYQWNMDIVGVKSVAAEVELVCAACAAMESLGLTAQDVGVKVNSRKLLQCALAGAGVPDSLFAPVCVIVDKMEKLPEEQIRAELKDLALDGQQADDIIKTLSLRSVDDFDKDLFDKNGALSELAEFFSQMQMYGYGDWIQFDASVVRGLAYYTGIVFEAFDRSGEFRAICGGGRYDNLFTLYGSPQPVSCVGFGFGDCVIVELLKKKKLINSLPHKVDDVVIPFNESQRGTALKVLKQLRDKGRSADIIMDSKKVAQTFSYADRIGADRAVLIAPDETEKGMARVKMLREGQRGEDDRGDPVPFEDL
Kind of experiment: Leishmania infantum Histidine tRNA synthetase (LdHisRS). Type of experiment: functional. Details: scale not given: in the data most compounds retested in dose-response had high values. The following applies: 30 µM.
Regarding `CN(C)CCN1C[C@@H]2CN(c3ccccc3)C[C@@H]2C1=O`, the Percent Effect is 6.36%. The same measure for `CCn1cc(-c2cc(-c3ccn(C)c3)nc(N)c2C#N)cc1C#N`: 10.4%; for `CC(C)(O)CCc1cccc(C(=O)NCc2cnn3cccnc23)c1`: 2.22%. The same measure for `Cn1cc(NC(=O)c2ccccn2)cc(Cl)c1=O`: 10.3%. Turning to `O=C(NCc1ccccn1)[C@]12COC[C@H]1CN(Cc1cccnc1)C2`, the Percent Effect amounted to 11.1%. The result for `Cc1cc(N2CCC(C(=O)N(C)C)CC2)nc(-c2ccncc2)n1` reads 17.1%.

Turning to `Cc1nn(CCC#N)c(C)c1[C@@H]1C=C[C@@H](NCc2ccc(F)cc2)C1`, the Percent Effect was 25%. As for `COCCN1CCCC(C)(c2cc(O)[nH]n2)C1` (stereo not given), the Percent Effect stood at 47.1%. Consider `CCN1C[C@H]2C3(CCN(S(=O)(=O)CC)CC3)CC[C@@]2(C(=O)N(C)C)C1`, for which the Percent Effect was found to be 7.69%. On to `CCc1nccn1-c1cccc(C2CCCN(C3CCCCC3)C2)n1` (stereo not given), for which the Percent Effect is 42%. Take `Cc1cc(N2CCC(O)CC2)nc(C2CCCN2C)n1` (stereo not given): the Percent Effect turned out to be 54.9%. Consider `O=C(O)C1c2nc[nH]c2CCN1Cc1ccccc1-c1ccccc1` (stereo not given), for which the Percent Effect is 28.8%. The same measure for `CCC1=N[C@@]2(CC[C@@H]3CN(S(C)(=O)=O)C[C@@H]32)C(=O)N1CC(C)C`: 7.96%. The same measure for `COc1ccc(CC(=O)N2CC[C@@H]3[C@H](CC2)N(C)CCS3(=O)=O)cc1`: 17.1%. As to `CCCn1nccc1C(=O)N1CCN(C(=O)C2CC2)[C@@H]2CS(=O)(=O)C[C@@H]21`, the Percent Effect was determined as 0%. In the case of `CCCS(=O)(=O)N1C[C@H](N(C)Cc2ccco2)[C@@H]2OCCC[C@@H]21`, the Percent Effect came out at 9%. Turning to `O=C(O)c1ccccc1C1CCN(C2CCN(c3ccccc3)CC2)C1` (stereo not given), the Percent Effect was determined as 22.7%. For the compound `CS(=O)(=O)N1C[C@@H]2CC[C@H](C1)N(Cc1cscn1)C2=O`, the Percent Effect worked out at 15.2%. Regarding `Cc1noc([C@H]2C[C@H]3OCC[C@H]3N(S(C)(=O)=O)C2)n1`, the Percent Effect was -20.2%. As to `CC(C)OCCCNC(=O)[C@@]12CNC[C@@H]1CN(S(C)(=O)=O)C2`, the Percent Effect stood at -3.23%. Regarding `Cc1ccc(C)c(CC(=O)Nc2cccc(C(=O)N(C)C)n2)c1`, the Percent Effect was 17.1%. Regarding `Cc1ccc(N(C)C2CCN(C(=O)CCc3ccco3)CC2)nn1`, the Percent Effect amounted to 58.5%.

As for `CCCN(C(=O)c1cccnc1)c1nc2c(s1)CCc1c-2cnn1C`, the Percent Effect stood at 101%.

As to `Cn1cccc(NC(=O)N2CCC(COCc3ccccc3)C2)c1=O` (stereo not given), the Percent Effect turned out to be 108%. For the compound `O=C1CC[C@H]2[C@H](CCN2C(=O)C2CCOCC2)N1Cc1ccncc1`, the Percent Effect stood at 17.5%.

In the case of `Cn1ccc(NC(=O)CN2C[C@H]3CC[C@@H]2CN(Cc2ccccn2)C3)n1`, the Percent Effect was found to be 0%.

Take `CCN(Cc1cccc2c1OCO2)CC1CCCO1` (stereo not given): the Percent Effect came out at 20%. For the compound `COc1ccccc1-c1ccccc1CC1(C(=O)O)CCNCC1`, the Percent Effect is 2.84%. Take `O=C(c1nc2c(s1)CCCN2CC1CC1)N1CCOCC1`: the Percent Effect was 94%. Take `O=C(NCCc1ccncc1)[C@@H]1CC[C@@H]2[C@@H](CCN2Cc2ccco2)O1`: the Percent Effect amounted to 20%.

On to `CN(C)C(=O)N1C[C@@H]2CC[C@H](C1)N(S(=O)(=O)c1cccnc1)C2`, for which the Percent Effect is 12.1%.

As for `CC(C(=O)Nc1ccc(Cl)cn1)N1CCc2nn(C)c(=O)cc2C1` (stereo not given), the Percent Effect is 102%. The result for `Cn1cc(C(=O)N[C@@H]2CN(Cc3cccnc3)[C@@H]3CCCO[C@@H]32)cn1` reads 22.9%; that for `CCN1C(=O)C[C@@H]2[C@@H]1CCN2S(=O)(=O)c1cccc(C)c1`, 0%; that for `CC(=O)NCC1CCN(c2cc(C)nc(-c3ccncc3)n2)CC1`, 59.8%. In the case of `Cc1cccc(C(=O)N2CC[C@@H]3CN(c4ncccn4)CCO[C@@H]3C2)c1`, the Percent Effect is 10%. In the case of `c1ccc(CN2C[C@@H]3CC[C@H](C2)N(Cc2nnc(C4CC4)o2)C3)cc1`, the Percent Effect turned out to be 34%. With `CN(C)CCN1CCO[C@@H]2CCN(C(=O)c3cccn3C)CC[C@H]21`, the Percent Effect was determined as 52.8%. As for `COc1ccc(CN2C[C@@H]3OCCN(CCN(C)C)[C@@H]3C2)cc1`, the Percent Effect stood at 15.6%. On to `c1cnc(N2CCN(C3CCC[C@@H]4CN(CC5CC5)C[C@H]34)CC2)nc1` (stereo not given in full), for which the Percent Effect was 2.86%. The same measure for `COc1ncc(NS(=O)(=O)c2ccc(F)cc2F)cn1`: 12.8%.

As to `c1cc(CN2CC[C@@H]3[C@@H](CO[C@H]3CN3CCOCC3)C2)cs1`, the Percent Effect is 18.1%.

On to `CCOc1ccc2nc(CN3CCC(CNC(C)=O)C3)ccc2c1` (stereo not given), for which the Percent Effect was found to be 37.3%.

As for `COc1ccc(CN2C[C@@H]3COC[C@]3(CN(C)C)C2)cc1`, the Percent Effect was 17.6%. Consider `O=C1CC[C@H]2CN(C3CCOCC3)CC[C@H]2N1CCC1=CCCCC1`, for which the Percent Effect is 15.6%.

With `O=C1O[C@@H]2CN(c3cnccn3)C[C@@H]2N1CCCc1ccc(F)cc1`, the Percent Effect was found to be 11%. For the compound `COc1ccc(CNC(=O)c2ccc(=O)n(C)c2)cc1C`, the Percent Effect was -2.08%. The same measure for `CNc1nc2c(s1)C(c1c(Cl)cccc1Cl)CC(=O)N2` (stereo not given): 74.3%; for `CC1=C(C#N)C(=O)NC(=O)/C1=C\c1c(C)nn(-c2ccc(C)cc2)c1O`: 70.1%.

Regarding `COCCN1C(=O)CO[C@H]2CN(Cc3cccc(OC)c3F)C[C@@H]21`, the Percent Effect worked out at 8.25%.

On to `Nc1cc(N2CCCC(COc3ccc(F)cc3)C2)nc(N)n1` (stereo not given), for which the Percent Effect turned out to be 24.1%. With `Cc1cc(=O)n(C)cc1NC(=O)Cc1ccc(C(F)(F)F)cc1`, the Percent Effect came out at 107%. Take `Cc1nccn1CCCn1cncc1-c1ccc2c(c1)CCCN2C`: the Percent Effect was 30.9%. The result for `CS(=O)(=O)N1C[C@@H]2CC[C@H](C1)N(C(=O)CCc1n[nH]c3c1CCCC3)C2` reads 14.5%; that for `COc1cccc(C(=O)N2CCCCC2c2nccs2)c1OC` (stereo not given), 4.39%; that for `CN(C)CCO[C@H]1CN(Cc2ccc3c(c2)OCO3)[C@@H]2COC[C@H]12`, 17.1%. Take `Cc1ccc(C(=O)N2CCO[C@H]3[C@H](OCc4ccccn4)CC[C@@H]32)o1`: the Percent Effect came to 19.3%.

With `Cc1ccc(N(C)[C@@H]2CC[C@@H]3CN(C(=O)CC4CCOCC4)C[C@@H]32)nn1`, the Percent Effect was 12.8%.

In the case of `Cn1cc(C(=O)N2CCN(Cc3cscn3)CC2)ccc1=O`, the Percent Effect was 15.3%. With `O=C(O)CNc1cc(-c2nccnc2N2CCCC2)c2cc[nH]c2n1`, the Percent Effect amounted to 20.2%. The result for `O=C1CC(c2ccc(C(=O)O)cc2)c2ncn(-c3ccccc3)c2N1` (stereo not given) reads 52.4%; that for `Cn1cc(CN2CC[C@H]3O[C@H](C(=O)NCc4ccco4)CC[C@H]32)cn1`, 9.43%; that for `COc1ccc(NC(=O)Cn2nc(C)c(C)cc2=O)cc1`, -0.8%. On to `Cc1cnccc1CNCc1ccc(OC23CCCN(CC2)C3)cc1` (stereo not given), for which the Percent Effect amounted to 36.5%. The result for `NC(=O)NC(=O)CCN1CCN(CC2CC2)c2ccccc21` reads 81.2%.

In the case of `CC(=O)Cc1c(C)nn(-c2cncc(N)c2)c1C`, the Percent Effect worked out at 64.6%. `Cc1nc(CN2CCCC2c2noc(C3CC3)n2)nc2ccccc12` (stereo not given): the Percent Effect stood at 42.2%. Consider `COCC(=O)N1CC[C@@H]2CN(Cc3cccc(Cl)c3)S(=O)(=O)[C@@H]2CC1`, for which the Percent Effect was found to be 3.77%. The same measure for `CS(=O)(=O)c1ccc(CN2C[C@H]3CC[C@@H]2CN(c2ncccn2)C3)cc1`: 15%; for `Cc1nnsc1C(=O)N1CC[C@H](c2ccccc2)[C@@H]2[C@H]1CCCCN2C`: 7.29%.
